Assay outcomes deposited in PubChem by several laboratories.
The list is not random: actives were taken first. Their share in the collection is about 4.5%.
PfHsp90 yeast 2: growth inhibition of PfHsp90-expressing yeast, primary screen, antimalarial PfHsp90 inhibitor project, S. cerevisiae, BacTiter-Glo luminescence, single point, set 2; 310,000 tested, 0.32% active; AID 504621, 2011; inhibition, % at 9.4 µM; BacTiter-Glo ATP, 48 h; yeast lacking PDR1 and PDR3 efflux regulators;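 active = every replicate shows inhibition above about 80%, whatever the replicate mean, limit read from the data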;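 note: 0% = DMSO neutral controls and 100% = 20 µM radicicol positive controls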
NALP3 yeast inh: NALP3 inflammasome inhibitors in reconstituted yeast, primary screen, luminescence, uHTS; AID 2825, 2010; Yeast reconstituted NLRP3/ASC/caspase-1, beta-gal luminescence, 24 h; inhibition, % at 10 µM; 330,000 tested, 0.39% active;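 active = inhibition of 50% or more; inactive = inhibition below 50%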;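 note: plate controls were induced DMSO wells for no effect and uninduced yeast grown without galactose for full effect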
tim23-1 inh: growth inhibitors of tim23-1 mutant yeast, primary screen, luminescence, uHTS. S. cerevisiae tim23-1 growth, BacTiter-Glo luminescence, 24 h. inhibition, % at 20 µM. 330,000 tested, 1.3% active;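 active = growth inhibition of the mutant yeast at or above 50%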;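 note: temperature-sensitive mutant grown at 25 °C; plate controls were DMSO-treated mutant yeast for no effect and medium wells lacking yeast for full effect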
TIM10 inh: growth inhibitors of isogenic TIM10 control yeast, primary screen, counter-screen for tim10-1 yeast inhibitor project, luminescence, uHTS. inhibition, % at 10 µM. S. cerevisiae TIM10 strain growth, BacTiter-Glo luminescence, 24 h. 330,000 tested, 1.4% active. AID 463195, 2010;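 active = inhibition of 40% or more at the single tested concentration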;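 note: wild-type TIM10 isogenic control strain grown at permissive 25 °C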
SKKanGAS inh: S. pyogenes SKKanGAS growth inhibitors in kanamycin, primary screen, streptokinase expression inhibitor project, SKKanGAS strain, BacTiter-Glo luminescence | inhibition, % at 7.5 µM | AID 1662, 2009 | 6 h | 300,000 tested, 1.3% active;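 active = mean replicate score, as percent of positive control median, at least 50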;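 note: strain carries kanamycin resistance gene driven by streptokinase promoter and grows in 40 µg/ml kanamycin; loss of luminescence reflects streptokinase promoter inhibition or plain growth inhibition; 0% = median of DMSO wells and 100% = positive control at its reference dose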
tim10-1 inh: growth inhibitors of tim10-1 mutant yeast, primary screen, luminescence, uHTS; 330,000 tested, 2.2% active; inhibition, % at 20 µM; S. cerevisiae tim10-1 ts strain growth, BacTiter-Glo, 24 h;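 active = inhibition of at least 40%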;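 note: mutant grown at 25 °C; 0% = DMSO wells with yeast and 100% = wells holding no yeast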
tim10-1 confirm: growth inhibitors of tim10-1 mutant yeast, confirmation, single concentration, luminescence, S. cerevisiae; shares compounds with tim10-1 inh; S. cerevisiae tim10-1 ts strain growth, BacTiter-Glo, 24 h; inhibition, % at 20 µM; 7,400 tested, 56% active;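 active = inhibition of yeast growth at or above a set limit in either of two repeat tests at 20 µM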;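 note: tim10-1 mutant grown at permissive 25 °C to find synthetic lethal compounds; 0% = DMSO yeast wells and 100% = medium wells without yeast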
tim10 confirm: growth inhibitors of wild-type TIM10 yeast, confirmation, counter-screen for tim10-1 synthetic lethality project, single concentration, luminescence, S. cerevisiae | shares compounds with TIM10 inh | S. cerevisiae tim10 strain growth, BacTiter-Glo luminescence, 24 h | inhibition, % at 10 µM | 4,600 tested, 63% active | AID 463215, 2010;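 active = inhibition of yeast growth at or above a set limit in either of two replicates at 10 µM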;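 note: this counterscreen used the strain with wild-type TIM10; 0% = yeast with DMSO and 100% = medium wells lacking yeast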
tim23-1 confirm: tim23-1 mutant yeast growth inhibitors, confirmation, luminescence, single concentration. shares compounds with tim23-1 inh. S. cerevisiae tim23-1 growth, BacTiter-Glo luminescence, 24 h. inhibition, % at 20 µM. 4,400 tested, 83% active. AID 463218, 2010;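 active = inhibition above about 39% in either of two replicate wells at 20 µM, limit read from the data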;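 note: temperature-sensitive tim23-1 mutant grown at 25 °C; 0% = DMSO wells with yeast and 100% = medium wells without yeast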
* hit, by the source's call; . = no result given.

SMILES | PfHsp90 yeast 2 | NALP3 yeast inh | tim23-1 inh | TIM10 inh | SKKanGAS inh | tim10-1 inh | tim10-1 confirm | tim10 confirm | others
CN(C)c1cc[n+](CC(O)C[n+]2ccc(N(C)C)cc2)cc1 | 3 | 21 | -6 | -18 | -3 | -1 | . | .
CC[n+]1c(/C=C/C=C/c2ccc(N(C)C)cc2)sc2ccccc21 | 24 | 13 | 83* | 82* | 30 | 85* | 90* | 74* | tim23-1 confirm=82*
CC(C)OCCCNC(=O)c1c(N)n(CC2CCCO2)c2nc3ccccc3nc12 (configuration not stated) | 2 | -5 | 30 | 18 | -2 | 29 | . | .
c1ccc(-c2ccc(-c3n(-c4ccccn4)c4ccccc4[n+]3-c3ccccn3)cc2)cc1 | -15 | . | . | . | 7 | . | . | .
CC(C(=O)Nc1ccc(Br)cc1C(=O)c1ccccc1)N1CCOCC1 (configuration not stated) | -19 | 15 | 13 | 27 | 13 | 41* | 25 | .
O=C1NC(=O)N(Cc2ccco2)C(=O)/C1=C\c1cccn1CCOc1ccc(Cl)cc1 | -7 | 10 | 44 | 41* | -6 | 47* | 41* | 39*
NC(=O)c1ccc(OCCC(O)N2CC=C(c3ccc(F)cc3)CC2)cc1 (configuration not stated) | -2 | 15 | -49 | -12 | . | -20 | . | .
CCN1/C(=C\C=C\C2=[N+](CC)c3ccccc3C2(C)C)C(C)(C)c2ccccc21 | 14 | 28 | 58* | 46* | 58* | 42* | 28 | 27 | tim23-1 confirm=40*
O=P(O)(O)CN1CCNCCN(CP(=O)(O)O)CCNCC1 | 5 | . | . | . | . | . | . | .
O=c1[nH]c(=S)n(-c2ccccc2F)c(O)c1C=NCCN1CCNCC1 | 5 | 15 | 0 | -4 | 4 | 3 | . | .
CCSc1cc(C2C(C#N)=C(N)Oc3n[nH]c(C)c32)c(C)o1 (configuration not stated) | 11 | 14 | 10 | 48* | 2 | 63* | 47* | 45*
COc1cc2c(cc1OC)C1C(=O)c3ccc4c(c3OC1CO2)CC(C(C)C)O4 (configuration not stated) | -2 | . | . | . | . | . | . | .
Fc1ccccc1CNCCc1ccc2c(c1)OCO2 | -5 | 16 | 1 | -2 | 2 | -2 | . | .
CCOC(=O)c1ccc(N2C(=O)CC(N3CC=C(c4ccc(F)cc4)CC3)C2=O)cc1 (configuration not stated) | -9 | -3 | 19 | 57* | 8 | 63* | 62* | 44*
O=C(CCCc1ccccc1)NCCc1cnc[nH]1 | 11 | 1 | -4 | -7 | -1 | 3 | . | .
CCOc1ccc(NC2=NCCCS2)cc1 | 2 | 14 | 13 | -18 | 1 | 4 | . | .
Cc1cc(C(C#N)c2ccc(Cl)cc2)c(Cl)cc1NC(=O)c1cc(I)cc(I)c1O (configuration not stated) | -27 | 35 | 70* | 38 | 105* | 43* | 45* | . | tim23-1 confirm=61*
Cc1ccc(Cn2nnnc2CN2CCC(n3nnc4cc(C(F)(F)F)ccc43)CC2)cc1 | . | 14 | 18 | 33 | 12 | 36 | . | .
CN(C)c1ccc(/C=C/C=C/c2sc3ccccc3[n+]2C)cc1 | 19 | 7 | 27 | 22 | 19 | 7 | . | .
CCCCn1c(N)c(C(=O)NCc2cccs2)c2nc3ccccc3nc21 | 25 | 17 | 36 | 25 | 38 | 41* | 24 | .
COC(=O)C(O)(c1ccc(NC(=S)NC(=O)c2ccc(Cl)cc2Cl)c(C)c1)C(F)(F)F (configuration not stated) | -9 | 18 | 59* | 23 | 3 | 53* | 37* | . | tim23-1 confirm=58*
O=C1CC(N2CC=C(c3ccc(F)cc3)CC2)C(=O)N1c1ccc(F)cc1 (configuration not stated) | -10 | 11 | 40 | 20 | -1 | 43* | 26 | .
C[C@]12CC[C@H](O)CC1=CC(=O)C1C2CC[C@]2(C)C(=O)[C@H](O)CC12 (some centres not stated) | . | 2 | -3 | 0 | . | 4 | . | .
O=C(CCN1CCOCC1)NCC(=O)Nc1ccc(Br)cc1C(=O)c1ccccc1 | 9 | 4 | 18 | 9 | -3 | -4 | . | .
COC(=O)C1=C(c2cccc(Cl)c2)C[C@@H]2CC[C@H]1N2C(=O)N1CCCC1 | 6 | 0 | 29 | 3 | . | 4 | . | .
SMILES | PfHsp90 yeast 2 | NALP3 yeast inh | tim23-1 inh | TIM10 inh | SKKanGAS inh | tim10-1 inh | tim10-1 confirm | tim10 confirm | others
COc1ccc(N2C(=O)NC(=O)/C(=C\c3ccc([N+](=O)[O-])s3)C2=O)cc1 | 23 | 21 | 43 | 81* | 7 | 68* | 71* | 38*
C[C@]12CCC3C(CC[C@H]4C[C@H](O)CC[C@]34C)C1[C@@H](O)[C@@H](O)[C@@H]2O (some centres not stated) | -1 | 38 | 4 | -13 | . | -8 | . | .
Fc1ccc(C[n+]2c(-c3ccccc3)cc(-c3ccccc3)cc2-c2ccccc2)cc1 | . | 16 | 41 | 49* | 7 | 55* | 52* | 59*
OC(Cn1c2ccccc2c2ccccc21)C[n+]1cccc2ccccc21 (configuration not stated) | 9 | 23 | 33 | 57* | -14 | 49* | 43* | 43*
Cc1cc(C)n(-c2ccc(NN=C(C#N)C#N)cc2)n1 | -6 | 9 | 36 | 27 | 12 | 24 | . | .
COc1cccc(C2CCN(CC(=O)Nc3cc(Cl)ccc3OC)CC2O)c1 (configuration not stated) | -37 | 25 | 25 | 2 | 19 | 41* | 4 | .
CCCNC(=O)c1c(N)n(CC2CCCO2)c2nc3ccccc3nc12 (configuration not stated) | . | 8 | 31 | 26 | 5 | 45* | 14 | .
Cc1ccc(Cn2nnnc2CN2CCC(n3nnc4cc(C)ccc43)CC2)cc1 | -54 | 14 | 45 | 50* | -25 | 52* | 46* | 28*
FC(F)(F)c1ccccc1CNCCc1c[nH]c2ccccc12 | -4 | 35 | 35 | 61* | 29 | 43* | 62* | 60*
